Source: PubChem (National Center for Advancing Translational Sciences (NCATS))
TDP1 inh – inhibitors of human tyrosyl-DNA phosphodiesterase TDP1. AID 485290. Potency, µM (top dose mostly 130 µM), most hits filed as inhibitors. recombinant TDP1, AlphaScreen DNA substrate cleavage. Q9NUW8. hit rate 0.28% among 350,000; further: nearly all actives have a fitted effect of over 40% in size
Target sequence (Q9NUW8 whole entry, looked up): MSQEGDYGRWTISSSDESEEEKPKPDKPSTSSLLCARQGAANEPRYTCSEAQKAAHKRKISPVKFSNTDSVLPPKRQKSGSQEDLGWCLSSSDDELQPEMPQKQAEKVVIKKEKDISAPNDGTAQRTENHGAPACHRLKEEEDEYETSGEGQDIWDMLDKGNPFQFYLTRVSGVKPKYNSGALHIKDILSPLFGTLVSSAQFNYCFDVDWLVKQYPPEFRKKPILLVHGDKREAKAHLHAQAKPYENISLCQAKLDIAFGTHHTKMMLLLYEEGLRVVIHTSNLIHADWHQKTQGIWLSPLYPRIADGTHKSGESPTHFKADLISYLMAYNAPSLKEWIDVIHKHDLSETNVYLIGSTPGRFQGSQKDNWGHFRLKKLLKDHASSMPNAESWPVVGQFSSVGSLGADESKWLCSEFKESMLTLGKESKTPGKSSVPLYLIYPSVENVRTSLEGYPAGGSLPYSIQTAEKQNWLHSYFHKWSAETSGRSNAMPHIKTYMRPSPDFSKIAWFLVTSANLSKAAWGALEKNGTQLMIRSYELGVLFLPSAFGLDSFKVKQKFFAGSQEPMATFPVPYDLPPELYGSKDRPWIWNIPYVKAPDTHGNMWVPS
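Compounds were preincubated with Tdp1 (1 nM final) for 15 min at room temperature before substrate (15 nM final) started a 5 min reaction; beads (10 ug/ml final) were then added for 10 min before AlphaScreen detection.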
IL-1B inflam inh – inhibitors of inflammasome signaling (IL-1 beta secretion); THP-1 LPS/ATP IL-1B secretion, AlphaLISA, 16 h; hits give low values; activity change, % at 57.5 µM; hit rate 4.7% among 360,000; in the data active means activity change below about -50%; inconclusive means mostly about -30% to -49%
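THP-1 cells pretreated 1 hr with compounds (up to 57.5 uM final), then stimulated with LPS (250 ng/mL final) plus ATP (1.25 mM final); secreted IL-1B measured by AlphaLISA after 16 hr, decreased signal indicating inhibition.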
HepG2 viability – kills HepG2 cells in TGF-b inhibitor counter-screen. Potency, µM (series often up to 46.1 µM), hits mostly cytotoxic. HepG2 CAGA-GFP viability, ATP luminescence, 18 h. hit rate 0.76% among 410,000
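HepG2 CAGA-GFP cells (1000/well, DMEM with 1% FBS) received compound, then TGF-beta at 500 pg/mL final, and were incubated 18 hours at 37 degrees C. Viability was read by CellTiter-Glo luminescence. Media-only wells were set as complete cell-killing and DMSO as no toxicity.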
TDP1 cell CPT – DT40-hTDP1 cell growth loss with CPT. chicken DT40 Tdp1-/-;hTDP1 cells + 20 nM CPT, ATP luminescence, 48 h. hit rate 12% among 420,000. AID 686979. Potency, µM (titrated, usually from 46.2 µM), usual class: inhibitors; further: nearly all actives have a fitted effect of over 55% in size
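Chicken DT40 Tdp1-/- cells complemented with human TDP1, 400 cells/well, exposed to compounds plus 20 nM camptothecin for at least 48 h at 37 C; viability read as ATP content by CellTiter-Glo luminescence.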
TGFb SMAD3 inh – blocks TGF-b signaling | hit rate 1.2% among 410,000 | HepG2 CAGA-GFP TGF-b/SMAD3 reporter, GFP fluorescence, 18 h; TGF-beta stimulated, 500 pg/mL final | Potency, µM (series often up to 46.1 µM), most hits filed as inhibitors; further: nearly all actives have a fitted effect of over 65% in size
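Smad-responsive CAGA-GFP expression was quantified in HEPG2 cells exposed to compounds and 500 pg/mL final TGF-beta for 18 h at 37 degrees C; unstimulated wells defined full inhibition.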
TDP1 cell noCPT – qHTS for Inhibitors of human tyrosyl-DNA phosphodiesterase 1 (TDP1): qHTS in cells in absence of CPT; DT40 Tdp1-/- hTDP1 cells, no CPT, ATP luminescence, 48 h; hit rate 15% among 420,000; Potency, µM (series often up to 46.2 µM), hits mostly inhibitors; further: nearly all actives have a fitted effect of over 55% in size
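Chicken DT40 Tdp1-/- cells complemented with human TDP1, screened without camptothecin (DMSO vehicle only), 400 cells/well. Compounds pin-transferred, cells incubated at 37 °C for at least 48 hr. Growth read as ATP-dependent luminescence (CellTiter-Glo, 30 min at RT).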
Numbers stand for hits; i = inactive; ? = inconclusive; nt = no result shown; ! = not confirmed by another sample; [ ] = dose if it differs, or a comment. Most compounds without a hit are left out; they make up all but 18% or so of the library. Unless noted, the call rests on the fitted dose curve; in most records, active means well fitted curve in the direction sought with a large enough effect; inconclusive means small, poorly fitted or top-dose-only effect, or another doubt; inactive means no such curve, though single readings can be large; an effect the other way counts as inactive or inconclusive.

SMILES	TDP1 inh	IL-1B inflam inh	HepG2 viability	TDP1 cell CPT	TGFb SMAD3 inh	TDP1 cell noCPT
C=CCCC1CN(CCCC)S(=O)(=O)c2c(F)cccc2O1 (centres undefined)	nt	i	i	?	i	?
CCOc1ccc(Cl)cc1-c1cc(C(=O)Nc2ccc(OC)nc2)[nH]n1	nt	i	i	?	i	?
CC(C)NC(=O)C1(C)Cc2c(-c3ccc(C(N)=O)cc3)ccnc2O1 (centres undefined)	nt	i	i	i	i	i
Cc1ccc(C2C(C#N)=C(N)Oc3cc(N)ccc32)cc1 (centres undefined)	i	i	i	i	i	i
COc1ccc(C=NCCc2ccc(OC)c(OC)c2)cc1OC	nt	i	i	i	i	i
Cc1cc(C)nc(-n2nc(C)c3c2N(Cc2ccccc2)C(=O)CC3c2ccc(Cl)cc2)n1 (centres undefined)	i	nt	i	16.4µM	i	?
Cc1cc(C)c2cc3c(N)c(C(=O)N4CCOCC4)sc3nc2c1	i	-76	i	i	?	?
COc1ccc(C(=O)CC(=O)C(=O)Nc2ccc(Cl)cc2)cc1	nt	i	i	?	i	21µM
COCCNc1nc(NCc2ccccc2F)c2sccc2n1	nt	i	i	18µM	i	18µM
COc1ccc(NC(=O)Nc2ccc(C(=O)N3CCOCC3)cc2)c(OC)c1	nt	i	i	i	i	i
O=C(CSc1ccc(-c2cccs2)nn1)Nc1ccccc1	i	i	i	13µM!	i	21µM
COc1ccccc1-c1csc(C(O)(c2ccccc2)C(F)(F)F)n1 (centres undefined)	nt	i	i	?	?	18µM
Cc1ccc(C)c(S(=O)(=O)N2CCCC2CNC(=O)C(=O)NC2CCCCCC2)c1 (centres undefined)	i	i	i	?	i	23.1µM
NS(=O)(=O)c1ccc(CCNC(=O)c2ccc3nc(Cc4ccccc4)oc3c2)cc1	i	nt	i	?	i	?
CCOC(=O)c1c(CN2CCN(CCO)CC2)n(-c2ccccc2)c2cc(Br)c(O)cc12	i	-81.0	i	?	?	18.4µM
CCc1ccc(NCc2cc3ccc(OC)cc3n(CC(=O)Nc3cccc(Cl)c3C)c2=O)cc1	i	nt	i	nt	i	nt
O=C1NC(c2cccs2)Nc2ccccc21 (centres undefined)	i	i	i	5.17µM	?	8.2µM
Cc1cc(C)c(S(=O)(=O)Nc2cnc3ccccc3c2)c(C)c1	i	-73	i	?	?	?
C=C(C)CNC(=S)N/N=C/c1ccco1	i	i	i	18µM	i	5.2µM
Cn1c(NCCO)nc2c1c(=O)n(Cc1ccc(F)cc1)c(=O)n2C	nt	i	i	i	i	i
CCc1cc(=O)oc2cc(OC(C)C(=O)NCC3CCC(C(=O)O)CC3)c(Cl)cc12 (centres undefined)	nt	i	i	i	i	i
CCOC(=O)Cc1c(-c2cccc(Cl)c2)nc2c3ccccc3ccn12	nt	i	nt	?	nt	20.6µM
CC(=O)Nc1ccc(-c2ccnc3c2CC(C)(C(=O)NCc2ccc(F)c(F)c2)O3)cc1 (centres undefined)	nt	i	i	5.8µM	i	3.26µM
Cc1ccc(OCc2nnc(-c3ccccc3)o2)cc1	i	nt	i	i	i	i
Cc1ccc(NC(=O)C2CCCN(c3nnc(C)c4c(C)n(-c5ccccc5)nc34)C2)cc1Cl (centres undefined)	i	nt	i	12µM	i	4.1µM
SMILES	TDP1 inh	IL-1B inflam inh	HepG2 viability	TDP1 cell CPT	TGFb SMAD3 inh	TDP1 cell noCPT
O=C(Nc1ccc(F)cc1F)c1cc(-c2ccco2)nc2ccccc12	nt	i	i	?	i	16.4µM
COc1ccc(C2=NN(c3ccccc3)C(c3ccc(OC)c(OC)c3)C2)cc1 (centres undefined)	i	i	i	i	i	i
N#Cc1cccc(OC2=NS(=O)(=O)c3ccccc32)c1	i	nt	nt	nt	nt	nt
C=C(C)c1cccc(C(C)(C)NC(=O)N2CCCC(C)C2)c1 (centres undefined)	i	i	i	23µM	i	?
O=C(CN1C(=O)NC2(CCCCCC2)C1=O)NCCc1ccccc1	i	i	i	i	i	i
O=C(N/N=C1\CC2CC=CC12)c1ccc(COc2ccccc2)cc1 (centres undefined)	i	i	i	i	i	?
Cc1cc(C(=O)NNS(=O)(=O)c2cc(C(=O)O)ccc2Cl)c(C)n1-c1ccccc1	nt	i	i	?	i	i
COc1ccc2c(c1)O/C(=C\c1sccc1C)C2=O	i	i	i	?	i	18µM
COC(=O)C1N[C@@H]([C@@H](NC(=O)COc2ccccc2)C(=O)NCc2ccccc2)SC1(C)C (some centres undefined)	nt	i	i	?	i	20µM!
CCOc1ccc(CCN2CN(CC)CNC2=S)cc1OCC	i	i	8.9µM	i	i	21µM
CC1(C(=O)NCCc2ccccc2)Cc2c(-c3cccc(C(F)(F)F)c3)ccnc2O1 (centres undefined)	nt	i	i	?	i	?
O=C(NCC(c1cccs1)S(=O)(=O)c1cccs1)c1cccc(F)c1 (centres undefined)	i	nt	i	16µM	i	18µM
O=C(Cn1c(CO)nc2ccccc21)Nc1ccc2c(c1)OCCCO2	i	i	i	i	i	i
COc1cc(C=O)cc(OC)c1[N+](=O)[O-]	nt	nt	i	?	i	?
Cc1ccc(CNC(=O)CCS(=O)(=O)c2ccc(Cl)cc2)cc1	i	i	i	i	i	i
COc1cc(/C=C(\C#N)c2ccccn2)cc(OC)c1O	i	i	i	9.2µM	i	?
CCCCC1(C)Nc2ccccc2-c2nc3ccccc3n21 (centres undefined)	i	i	i	16µM	i	?
COC(=O)C(C)N(C(=O)c1ccc(C(=O)c2ccccc2)cc1)c1c(C)cccc1C (centres undefined)	i	i	i	12.6µM	i	20µM
